Results from PubChem BioAssay.
Inconclusive results are not listed. The source made the active and inactive calls.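 The calls were made as follows, unless noted: active = viability loss from added drug above about 55%, and viability with drug at most 40%, in both replicates (limit read from the data, passing the limit was not always enough); inconclusive = both conditions met in only one replicate; inactive = neither replicate meets both conditions.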

How the values were obtained:
[1] = Her2 expression decrease, cell viability multiplex – SKBR3 breast tumor cells, AlphaScreen, ATP viability, primary screen (AID 461;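 active = Her2 level under about 52% in both replicate screens, with viability over 70% of control, limit read from the data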;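 as to Her2 level: lower value means less Her2 protein in the cells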;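 as to viability: percent of carrier control wells set as 100% viability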); settings: SKBR3 Her2 protein level, 18-24 h, measured here: SKBR3 viability, ATP luminescence, at 10 µM
[2] = target: Receptor tyrosine-protein kinase erbB-2 (Homo sapiens) (UniProt P04626); experiment: as above; settings: 18-24 h, at 10 µM, stronger effect = lower value
Sequence of Receptor tyrosine-protein kinase erbB-2 (Homo sapiens) (P04626 whole entry, looked up): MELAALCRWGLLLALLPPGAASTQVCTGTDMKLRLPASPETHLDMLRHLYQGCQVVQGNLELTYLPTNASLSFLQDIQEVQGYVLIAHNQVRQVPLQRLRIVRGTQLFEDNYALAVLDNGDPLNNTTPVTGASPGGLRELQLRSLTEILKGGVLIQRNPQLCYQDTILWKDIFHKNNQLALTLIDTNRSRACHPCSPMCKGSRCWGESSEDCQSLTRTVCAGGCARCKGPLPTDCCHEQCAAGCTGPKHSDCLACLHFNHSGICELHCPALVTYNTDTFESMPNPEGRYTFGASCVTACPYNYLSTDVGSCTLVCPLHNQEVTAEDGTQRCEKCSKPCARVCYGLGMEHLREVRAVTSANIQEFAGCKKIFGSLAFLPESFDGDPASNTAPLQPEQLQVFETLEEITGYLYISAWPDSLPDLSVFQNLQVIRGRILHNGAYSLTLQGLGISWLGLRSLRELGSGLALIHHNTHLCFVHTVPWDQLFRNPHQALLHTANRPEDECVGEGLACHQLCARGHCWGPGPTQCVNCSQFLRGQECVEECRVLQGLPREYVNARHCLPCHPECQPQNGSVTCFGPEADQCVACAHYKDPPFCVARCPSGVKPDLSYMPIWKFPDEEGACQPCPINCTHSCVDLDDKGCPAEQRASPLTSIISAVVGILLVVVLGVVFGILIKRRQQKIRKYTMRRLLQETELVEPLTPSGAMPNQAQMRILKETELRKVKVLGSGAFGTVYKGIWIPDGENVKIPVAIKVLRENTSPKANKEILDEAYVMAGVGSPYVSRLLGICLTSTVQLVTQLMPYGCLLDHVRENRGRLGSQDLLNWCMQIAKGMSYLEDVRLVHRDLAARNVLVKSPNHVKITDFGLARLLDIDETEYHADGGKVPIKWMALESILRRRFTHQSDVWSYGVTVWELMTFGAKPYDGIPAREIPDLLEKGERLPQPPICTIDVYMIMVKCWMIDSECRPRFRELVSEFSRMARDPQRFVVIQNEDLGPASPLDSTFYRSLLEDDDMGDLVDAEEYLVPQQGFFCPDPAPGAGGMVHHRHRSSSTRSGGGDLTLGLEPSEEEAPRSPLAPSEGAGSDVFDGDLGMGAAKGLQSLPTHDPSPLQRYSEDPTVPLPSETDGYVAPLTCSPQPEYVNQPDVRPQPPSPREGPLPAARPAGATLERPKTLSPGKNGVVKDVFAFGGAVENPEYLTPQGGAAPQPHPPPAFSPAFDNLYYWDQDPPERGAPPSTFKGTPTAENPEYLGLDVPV

[3] = reduced viability of SK-BR-3 breast cancer cells – cell-based, 24 h, human, pilot screen (AID 572;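 active = viability at or below 10% of carrier control in both of two separate runs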;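 also: compound exposure lasted between 18 and 24 h rather than exactly 24 h; 100% = carrier-treated control wells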); settings: SK-BR-3 viability, CellTiter-Glo luminescence, at 10 µM, stronger effect = lower value
[4] = HUVEC growth inhibition – cell-based, human, primary screen (AID 575;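 active = viability at or below 30% in both replicate assays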;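 also: 100% = median of untreated cell wells with 0.1% DMSO on each plate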); settings: HUVEC proliferation, CellTiter-Glo luminescence, 72 h; at 10 µM; stronger effect = lower value
[5] = H69AR cell proliferation blockers – human, duplicate replicates, primary screen (AID 580;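 active = viability at or under a set limit in both replicates, limit being median viability minus 3 SD, cut at about 48% in these data, passing the limit was not always enough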;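 also: 100% = mean luminescence of untreated wells and 0% = no signal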); settings: H69AR lung tumor cells viability, ATP luminescence, 72 h; at 10 µM; stronger effect = lower value
[6] = MRP1 drug-resistance reversers in H69AR cells – cell-based, doxorubicin co-treatment, pilot screen (AID 601); settings: CellTiter-Glo, 72 h, at 10 µM; for differential viability (reversal): stronger effect = higher value
[7] = yeast transport mutant growth inhibition pilot in 384-well plates, post-Golgi transport modulator project (AID 636; in the data active = inhibition above about 31%); settings: absorbance 615 nm, about 18 h, stronger effect = higher value
[8] = growth suppression of yeast trafficking mutant, preliminary HTS, modulators of trafficking downstream of Golgi apparatus project, 1536-format plate, OD 615 nm (AID 637; in the data active = inhibition above about 30%); settings: yeast transport mutant growth, absorbance 615 nm, 18 h; stronger effect = higher value
[9] = S. cerevisiae growth inhibition in permissive medium (OD615), pilot counter-assay for S. cerevisiae lifespan shortening project, permissive growth control (AID 705;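 active = growth inhibition above 25% in both replicates, a cutoff set 3 SD above the mean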); settings: OD615, 24 h, at 10 µM, stronger effect = higher value
[10] = S. cerevisiae growth inhibition in restrictive medium, OD615, pilot screen, restrictive growth control, yeast lifespan reduction project (AID 706;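 active = growth inhibition above a set limit, 3 SD over mean compound inhibition, in both replicates, cut at about 43% in these data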;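 also: modified DeaD lifespan yeast strain shifted to restrictive glucose medium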); settings: OD615, 48 h, at 10 µM, stronger effect = higher value
[11] = doxorubicin toxicity protection in MRP-1 cells – H69AR cells, CellTiter-Glo, duplicate, MRP-1 activator project, pilot screen (AID 807;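 active = viability increase at or above a cutoff of the median across tested compounds plus 3 SD, cut at about 8.5% in these data, passing the limit was not always enough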;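 also: compound pretreatment 18-22 h then 72 h combined with doxorubicin; 0% = doxorubicin alone and 100% = vehicle without doxorubicin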); settings: H69AR viability with doxorubicin, CellTiter-Glo luminescence; at 10 µM; stronger effect = higher value
[12] = viability of HCT116 without oncogenic beta-catenin – human colon tumor cells, pilot screen (AID 823;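 active = cell viability at or below a set limit in both duplicate runs, the limit being the all-compound median minus 4 SD, cut at about 23% in these data, passing the limit was not always enough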;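 also: 0% = wells killed by 20 µM Hyamine and 100% = untreated DMSO cell wells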); settings: HCT116 beta-catenin knockout viability, CellTiter-Glo, 60 h; at 10 µM; stronger effect = lower value
[13] = viability of PTEN-null HCT116 cells – cell-based, HCT116 clonal line, CellTiter-Glo, pilot screen (AID 824;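 active = viability at or below 27.92% in each of two runs, the all-compound median minus 4 SD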;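 also: 0% = 20 µM Hyamine control and 100% = vehicle cell control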); settings: HCT116 PTEN-deleted viability, 60 h, at 10 µM, stronger effect = lower value
[14] = RAM pathway blockade in budding yeast – dse1pr::URA3 reporter, 5-FOA selection, pilot screen (AID 869;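 active = inhibition over a set limit, the all-compound mean plus 3 SD, in both replicate runs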;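 also: 0% = DMSO wells with no growth and 100% = 10 µM 1-NA-PP1 with full growth; RAM network block rescues cells from 5-FOA so hits raise OD615 growth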); settings: S. cerevisiae dse1pr::URA3 5-FOA growth, OD615, 2 d; at 10 µM; stronger effect = higher value; strain carries analog-sensitive mutant Cbk1 kinase
[15] = RAM signaling pathway blockade in yeast – S. cerevisiae, Pdr1DBD-CYC8 efflux-inhibited sensitized strain, primary screen (AID 1298;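 active = RAM network inhibition above 8.4% in each of two replicates, 3 SD over the compound average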;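 also: 0% = DMSO untreated cells without growth and 100% = 10 µM 1-NA-PP1 full growth; higher means more yeast growth rescued from 5-FOA killing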); settings: S. cerevisiae cbk1-as DSE1-URA3 strain, 5-FOA growth OD615, 2 d; at 50 µM; stronger effect = higher value
[16] = H69AR cells + 2 uM doxorubicin, measured here: viability with 2 uM doxorubicin, stronger effect = lower value
[17] = H69AR cells, compound alone cytotoxicity

| SMILES | viability [1] [%] | Her2 level [2] | viability [3] | viability [4] | viability [5] | differential viability (reversal) ([6]; H69AR cells + 2 uM doxorubicin) | viability [6, 16] [%] | viability [6, 17] [%] | inhibition [7] | inhibition [8] | growth inhibition [9] | growth inhibition [10] | viability increase [11] | viability [12] | viability [13] | inhibition [14] | RAM network inhibition [15] |
| --- | --- | --- | --- | --- | --- | --- | --- | --- | --- | --- | --- | --- | --- | --- | --- | --- | --- |
| CCN1CCN(C(=O)C2CC(c3ccc(F)cc3)=NO2)CC1 (stereo not drawn) | 91.5 | 105% (inactive) | 91.5% (inactive) | 103% (inactive) | 99.1% (inactive) | 24.1% (inactive) | 75.1 | 99.1 | -4.1% (inactive) | -6.67% (inactive) | -3.54% (inactive) | 3.61% (inactive) | 0.82% (inactive) | 95.2% (inactive) | 102% (inactive) | 0.095% (inactive) | 2.03% (inactive) |
| CCCCNC(=O)Cn1c(=O)n(C)c2ccccc21 | 105 | 96.5% (inactive) | 105% (inactive) | 84.4% (inactive) | 88.5% (inactive) | -2.7% (inactive) | 91.2 | 88.5 | -5.07% (inactive) | -2% (inactive) | -9.7% (inactive) | -4.06% (inactive) | -0.03% (inactive) | 106% (inactive) | 101% (inactive) | 1.49% (inactive) | -1.79% (inactive) |
| COc1ccccc1-n1c(=O)[nH]c2c(C(N)=O)nc(CC(C)C)nc21 | 81 | 109% (inactive) | 81% (inactive) | 96.8% (inactive) | 80.4% (inactive) | -12.7% (inactive) | 93 | 80.4 | -2.93% (inactive) | -2.17% (inactive) | -15.9% (inactive) | -13.4% (inactive) | -2.94% (inactive) | 97.9% (inactive) | 99.5% (inactive) | 1.01% (inactive) | 2.83% (inactive) |
| COc1ccc(C(=O)CN2C3=NCCCN3c3ccccc32)cc1OC | 89 | 109% (inactive) | 89% (inactive) | 81.3% (inactive) | 82.4% (inactive) | 5.29% (inactive) | 77.1 | 82.4 | -0.39% (inactive) | 2.5% (inactive) | -6.53% (inactive) | -6.88% (inactive) | -2.15% (inactive) | 56.2% (inactive) | 64.7% (inactive) | 1% (inactive) | 2.03% (inactive) |
| CN1CCN(C(=O)C2CCN(S(=O)(=O)c3ccc4c(c3)oc(=O)n4C)CC2)CC1 | 89 | 104% (inactive) | 89% (inactive) | 94.4% (inactive) | 107% (inactive) | 14.3% (inactive) | 92.4 | 107 | -2.95% (inactive) | 9.5% (inactive) | -6.74% (inactive) | -5.41% (inactive) | 1.79% (inactive) | 102% (inactive) | 102% (inactive) | 2.46% (inactive) | 3.79% (inactive) |
| COc1ccc(C/C(N)=N/n2cnnc2)cc1Cl | 94 | 100% (inactive) | 94% (inactive) | 103% (inactive) | 102% (inactive) | 2.52% (inactive) | 99.4 | 102 | -2.21% (inactive) | -0.83% (inactive) | -9.88% (inactive) | -12% (inactive) | -0.81% (inactive) | 95.7% (inactive) | 99.8% (inactive) | 1.04% (inactive) | 2.47% (inactive) |
| Cc1cc(C)n2c(SCCN3C(=O)c4ccccc4C3=O)nnc2n1 | 90.5 | 95% (inactive) | 90.5% (inactive) | 111% (inactive) | 105% (inactive) | 11.1% (inactive) | 94 | 105 | -0.51% (inactive) | 7.17% (inactive) | -7.84% (inactive) | -8.13% (inactive) | -0.7% (inactive) | 102% (inactive) | 98.6% (inactive) | 2.08% (inactive) | 1.64% (inactive) |
| CC1Cc2nc(SCC(=O)Nc3ccc4c(c3)OCO4)n(-c3ccc(F)cc3)c(=O)c2S1 (stereo not drawn) | 90.5 | 98% (inactive) | 90.5% (inactive) | 79.2% (inactive) | 89.2% (inactive) | 2.12% (inactive) | 87.1 | 89.2 | -5.87% (inactive) | 9.33% (inactive) | -7.17% (inactive) | 5.03% (inactive) | -2.53% (inactive) | 93.6% (inactive) | 86.7% (inactive) | 2% (inactive) | 6.73% (inactive) |
| O=C(O)CC(NC(=O)c1ccccc1NC(=O)c1ccccc1)C(=O)O (stereo not drawn) | 86.5 | 154% (inactive) | 86.5% (inactive) | 93.5% (inactive) | 97.2% (inactive) | 6.64% (inactive) | 90.5 | 97.2 | 3.97% (inactive) | 35.3% (active) | -0.82% (inactive) | -3.04% (inactive) | -0.74% (inactive) | 108% (inactive) | 96.5% (inactive) | 0.785% (inactive) | 0.47% (inactive) |
